# Out of some 48,000 compounds screened, about 13,000 (27%) showed an effect of 50% or more. The list shows a part of the results.
# Test system: Wolbachia pipientis
# Test: Anti-Wolbachia Cell-Based Screen
# Format: functional
# Design: scale not given: in the data most compounds retested in dose-response had high values
# Conditions: 5 µM
row,SMILES,Percent Effect [%]
1,CN(Cc1ccco1)[C@@H]1CN(Cc2ccc(F)cc2)C[C@@H]2CCCO[C@@H]21.O=C(O)C(F)(F)F.O=C(O)C(F)(F)F,20.99
2,Cc1cc2[nH]c(=O)c(=O)[nH]c2cc1S(=O)(=O)NC1CCC(C)CC1 (stereo not given),107.5
3,Cc1cnc(NC(=O)c2cccc(CN(C)Cc3ncccc3C)c2)s1,0.1885
4,CC(C)(C)CN1CCCC(c2nccnc2Nc2cnccn2)C1 (stereo not given),141
5,O=C(O)C1(O)CCN(c2ccc3cccc(Cl)c3n2)CC1,102.6
6,O=C(CC1CC1)N[C@@H]1CN(C(=O)c2ccoc2)C[C@@H]2CCCO[C@@H]21,95.5
7,Cc1nn(C)c(Cl)c1C1CCCN1c1ncnc2[nH]ccc12 (stereo not given),-15.05
8,Cl.NCc1ccc(OC(F)F)cc1OC(F)F,-11.87
9,COc1ccccc1N1CCN(C(=O)Cn2nccc2C)CC1(C)C,4.467
10,O=C(NCc1ccc(C(=O)O)o1)c1ccc(F)cc1,8.231
11,Cc1cccc(N2CC3(CCN(Cc4nccn4C)C3)CC2=O)c1.O=C(O)C(F)(F)F (stereo not given),3.528
12,CNc1cncc(C2CCCN2Cc2cccc(C)n2)n1 (stereo not given),107
13,CC(C)NC(=O)C1CN(Cc2cccs2)Cc2ccnn2C1 (stereo not given),-1.449
14,O=C(O)C(F)(F)F.O=C(c1cccnc1)N1CCc2ncnc(N3CCOCC3)c2CC1,3.769
15,O=C(CCn1cnnn1)N1CCCC(CO)(CCCc2ccccc2)C1 (stereo not given),2.487
16,Cc1ncsc1C(=O)NCCCN1CCCCCC1=O,91.19
17,CC(C)c1nc(C2CCCN2CCN2CCCCC2)no1 (stereo not given),99.79
18,Cc1ncc(CN(C)CC(O)c2ccc(Br)cc2)s1 (stereo not given),5.745
19,Cn1cnnc1C1CCN(C(=O)Cc2ccc3c(c2)OCCO3)CC1,14.42
20,O=C(CCSc1ccc(F)cc1)N1CCN(c2cnccn2)CC1,-10.65
21,CNC(=O)c1cnc(/C=C/c2cc(OC)c(OC)c(OC)c2)s1,2.96
22,CN1C(=O)CO[C@H]2CN(C(=O)Nc3ccc(F)cc3)C[C@H]21,-3.92
23,CC(C)(C)c1cc(CN2CCOCC(O)C2)n[nH]1 (stereo not given),40.36
24,c1ccc(CO[C@H]2CN(c3ncccn3)C[C@@]23CCCO3)cc1,124.5
25,CC(Cc1ccco1)NS(=O)(=O)N1CCCCC1 (stereo not given),-4.951

row,SMILES,Percent Effect [%]
1,CC(C(=O)Nc1ccc2ccccc2c1)N1CCC(n2ccnc2)CC1 (stereo not given),14.62
2,Cn1ccnc1CN1CCc2c(COCC3CC3)nn(C)c2C1,104.2
3,CN1CCC(NN2CCN(C)CC2)CC1,4.594
4,Cn1c(C(=O)N2CCC(C(=O)N3CCCC3)CC2)c(Cl)c2ccccc21,1.615
5,Cc1cc(N2CCc3c(ncn3C3CC3)C2)nc(N)n1,13.11
6,Cc1noc(C)c1CN(C)CCc1nc(-c2cccc(Cl)c2)no1,0.3419
7,OC1(CN2CCCC2)COCCN(c2cc(C(F)(F)F)ccn2)C1 (stereo not given),99.83
8,CC(C)C(O)CNC(=O)Nc1ccc(F)c(Cl)c1 (stereo not given),4.966
9,C[C@@H]1CN(C(=O)CCN2CCOCC2)CC[C@]1(C)O,-11.44
10,O=C(c1cnn(-c2ccccc2Cl)c1)N1CCN(CCO)CC1,103.1
11,COC(=O)CNC(=O)CSCc1nc(O)c2cc(C(C)C)sc2n1,2.369
12,O=C(O)C(F)(F)F.O=C(O)C(F)(F)F.c1ccc(CN2CCc3ncnc(-c4cccnc4)c3CC2)nc1,17.47
13,CC(C)n1cc(C(=O)N2Cc3ccccc3OC3(CCOCC3)C2)cn1,-9.745
14,CC1CN(Cc2cccc(CNC3CCCC3)c2)CCO1 (stereo not given),2.611
15,COCCCN(Cc1cnc(N2CCCC2)nc1)C1CCN(C)CC1,104.1
16,CSc1ccccc1CCC1CCS(=O)(=O)C1 (stereo not given),-15.64
17,CC(C)=CCN1C[C@H]2CC[C@@H]1CN(C(=O)c1ccc(S(N)(=O)=O)cc1)C2,-17.62
18,CS(=O)(=O)N1CC2(CCCN(C3COC3)C2)Cc2ccccc21 (stereo not given),116.4
19,CN(C)c1ncnc2c1CCN(c1cccc(F)c1)CC2,-12.67
20,Cn1cc2c(n1)C(CNC(=O)Cc1ccsc1)OCC2 (stereo not given),6.682
21,CC(C)Cc1noc(CN2CCN(C(=O)c3cccs3)CC2)n1,-25.07
22,COCCc1noc(CN2CCCC2c2c(C)nn(C)c2C)n1 (stereo not given),1.097
23,COCCCC1(CO)CCCN(CCc2ccccn2)C1 (stereo not given),15.21
24,CC(=O)c1cccc(OCCCC(=O)N(C)CC(N)=O)c1,-6.7
25,Cc1ccc(Oc2ccc(NC(=O)NCC3CCOC3)cn2)cc1C (stereo not given),-4.291
